HT1080-NT tox: qHTS for induction of synthetic lethality in tumor cells producing 2HG: qHTS for the HT-1080-NT fibrosarcoma cell line; HT-1080-NT fibrosarcoma viability, CellTiter-Glo ATP luminescence, 48 h; Potency, µM (series often up to 46.1 µM), without a hit: top-dose activity, negative = less viability, hits mostly cytotoxic; actives 1.6% (n = 360,000);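 further: NT is the 2HG producing partner of a matched IDH1 knockdown line; potency means the concentration at half of the fitted maximal effect; 0% = DMSO-treated cells and -100% = media-only wells without cells; nearly all actives have a fitted effect of over 55% in size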
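Compounds were tested in concentration-response format on HT-1080-NT cells for 48 hours at 37 degrees C. Cell viability came from CellTiter-Glo luminescence; curves were classified by r2, response magnitude and activity.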
HT1080 IDH1KD tx: qHTS for induction of synthetic lethality in tumor cells producing 2HG: qHTS for the HT-1080-IDH1KD cell line. HT-1080 IDH1 knockdown viability, ATP luminescence, 48 h. Potency, µM (top dose mostly 46.1 µM), without a hit: at the highest dose activity, negative = toxicity, hits mostly cytotoxic. actives 2% (n = 360,000);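 further: potency means the concentration at half of the fitted maximal effect; 0% = DMSO wells and -100% = cell-free medium wells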
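In this qHTS, HT-1080 cells depleted of IDH1 are exposed for 48 h at 37 °C to compound titrations. Toxicity is scored from CellTiter-Glo luminescence, with DMSO as full viability and medium alone as none.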
12-LOX inh: Primary qHTS assay for inhibitors of human arachidonate 12S-lipoxygenase (ALOX12): Round 2; Polyunsaturated fatty acid lipoxygenase ALOX12 (Homo sapiens), P18054; AID 1671190, 2021; purified 12hLO, xylenol orange hydroperoxide absorbance; Potency, µM (top dose mostly 108 µM), for inactives: at the highest dose activity change, negative = inhibition, usual class: inhibitors; actives 1.1% (n = 580,000); further: potency means the concentration at half of the fitted maximal effect
Target sequence (P18054 whole entry, looked up): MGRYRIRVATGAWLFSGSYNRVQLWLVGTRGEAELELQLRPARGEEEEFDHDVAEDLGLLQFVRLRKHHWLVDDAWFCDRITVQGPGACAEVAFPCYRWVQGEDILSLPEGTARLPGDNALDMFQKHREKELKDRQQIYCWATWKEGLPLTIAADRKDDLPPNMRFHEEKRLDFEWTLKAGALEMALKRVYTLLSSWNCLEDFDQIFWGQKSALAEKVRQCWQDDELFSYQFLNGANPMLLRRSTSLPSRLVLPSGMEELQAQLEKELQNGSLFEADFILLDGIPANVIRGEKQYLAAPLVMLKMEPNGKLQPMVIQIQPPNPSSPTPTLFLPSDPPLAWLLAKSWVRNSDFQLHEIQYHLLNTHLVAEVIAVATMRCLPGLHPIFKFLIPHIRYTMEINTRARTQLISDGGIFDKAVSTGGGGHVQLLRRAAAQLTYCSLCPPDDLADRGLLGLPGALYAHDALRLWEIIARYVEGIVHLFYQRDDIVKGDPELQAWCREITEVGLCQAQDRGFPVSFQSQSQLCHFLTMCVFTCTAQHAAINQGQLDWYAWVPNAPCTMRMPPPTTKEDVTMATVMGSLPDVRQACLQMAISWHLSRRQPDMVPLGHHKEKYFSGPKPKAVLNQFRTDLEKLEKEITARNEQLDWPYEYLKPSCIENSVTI
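Purified human 12hLO at 150 nM in 25 mM Hepes, 0.01% Triton X-100, pH 7.0, preincubated 15 min at room temperature with compound. Reaction started with 40 uM arachidonic acid, 30 min at room temperature. Hydroperoxide measured by Fe-xylenol orange, 573/405 nm absorbance ratio.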
DT40 TDP1 CPT: qHTS for Inhibitors of human tyrosyl-DNA phosphodiesterase 1 (TDP1): qHTS in cells in presence of CPT; chicken DT40 Tdp1-/-;hTDP1 cells + 20 nM CPT, ATP luminescence, 48 h; Potency, µM (highest dose often 46.2 µM), without a hit: top-dose activity change, negative = growth inhibition, actives largely listed as inhibitors; actives 12% (n = 420,000); AID 686979, 2013; further: potency means the concentration at half of the fitted maximal effect; nearly all actives have a fitted effect of over 55% in size
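Chicken DT40 Tdp1-/- cells complemented with human TDP1, 400 cells/well, exposed to compounds plus 20 nM camptothecin for at least 48 h at 37 C; viability read as ATP content by CellTiter-Glo luminescence.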
IL-1B inflam inh: qHTS for Inhibitors of Inflammasome Signaling: IL-1-beta AlphaLISA Primary Screen. THP-1 LPS/ATP IL-1B secretion, AlphaLISA, 16 h; stronger effect = lower value. AID 743279, 2014. activity change, % at 57.5 µM. actives 4.7% (n = 360,000); in the data active means activity change below about -50%; inconclusive means mostly about -30% to -49%
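THP-1 cells pretreated 1 hr with compounds (up to 57.5 uM final), then stimulated with LPS (250 ng/mL final) plus ATP (1.25 mM final); secreted IL-1B measured by AlphaLISA after 16 hr, decreased signal indicating inhibition.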
TDP1 cell noCPT: qHTS for Inhibitors of human tyrosyl-DNA phosphodiesterase 1 (TDP1): qHTS in cells in absence of CPT | AID 686978, 2013 | actives 15% (n = 420,000) | DT40 Tdp1-/- hTDP1 cells, no CPT, ATP luminescence, 48 h | Potency, µM (highest dose often 46.2 µM), inactives show top-dose activity change, negative = growth inhibition, most hits filed as inhibitors; further: potency means the concentration at half of the fitted maximal effect; nearly all actives have a fitted effect of over 55% in size
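Camptothecin absent (DMSO only). Human TDP1-complemented DT40 knockout cells, 400 cells/well, 37 °C for minimum 48 hr; ATP measured via CellTiter-Glo, 30 min dark incubation, luminescence.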
* marks the source's active call; other numbers are inactive results; ? = inconclusive; . = no result given. The full list was thinned out, with hits kept by preference. Unless noted, the call rests on the fitted dose curve; in most records, active means well fitted curve in the direction sought with a large enough effect; inconclusive means small, poorly fitted or top-dose-only effect, or another doubt; inactive means no such curve, though single readings can be large; an effect the other way counts as inactive or inconclusive. Unless noted, on the % scale 0 is the no-effect control and ±100 the full control effect.

SMILES	HT1080-NT tox	HT1080 IDH1KD tx	12-LOX inh	DT40 TDP1 CPT	IL-1B inflam inh	TDP1 cell noCPT
O=C(CSc1ccc2ccccc2c1)NCCc1ccc(O)c(O)c1	-27%	?	?	16µM*	-53*	23µM*
CCCOc1nc2ccccc2nc1N1CCC(C(=O)Nc2cc(F)cc(F)c2)CC1	.	.	-27%	.	.	.
COc1ccc(NS(=O)(=O)c2ccc(N3CCCC3)c(NC(=S)Nc3cccc(C)c3C)c2)cc1	11%	7%	16µM*	12µM*	?	9.2µM*
COc1ccc2[nH]c(=O)c(CN(CC3CCCO3)C(=O)Nc3ccc(F)cc3)cc2c1 (stereo not given)	-5%	-1%	474%	16µM*	3	12µM*
CN(CC(=O)Nc1ccc(Cl)c(C(F)(F)F)c1)C(=O)C1CC(=O)N(Cc2ccco2)C1 (stereo not given)	-15%	-8%	-24%	13µM*	-21	23µM*
CCOC(=O)Cn1nc(C)cc1NC(=O)c1cc(OC)c(OC)c(OC)c1	-29%	-8%	2%	?	-78*	?
Cc1cn2nc(C(=O)NC3CCCCCC3)cc2c(N2CCCC2)n1	.	.	34%	.	.	.
COc1ccccc1N1CCN(S(=O)(=O)c2ccc3[nH]c4c(c3c2)CCCC4)CC1	.	.	-19%	?	.	?
COc1ccc(CCNC(=O)CCc2c(C)c3cc4c(C)coc4cc3oc2=O)cc1	.	.	0%	?	.	?
Cc1ccc(S(=O)(=O)N2CCCN(c3nc4cc(C)ccc4cc3C#N)CC2)cc1	16%	-3%	5%	?	31	?
COc1ccc(NC(=O)CC2Nc3cc(C)c(C)cc3NC2=O)c(OC)c1 (stereo not given)	.	.	-1%	.	.	.
Cc1ccc(OCc2cc(C(=O)N(C)CCc3nc4ccccc4[nH]3)no2)cc1C	?	-10%	7%	15µM*	9	21µM*
COc1ccc(OC)c(S(=O)(=O)NCc2ccc3c(c2)CCN3C(=O)c2cccc(C)c2)c1	.	.	-16%	2.6µM*	.	2.6µM*
Cc1[nH]c2ccccc2c1C(O)CN1CCN(c2cccc(C(F)(F)F)c2)CC1 (stereo not given)	?	?	?	23µM*	-103*	18µM*
COc1ccc(NC(=O)c2cc3c(n2C)CCN(Cc2ccc(F)cc2)C3)cc1	.	.	18µM*	.	.	.
CSc1nc2ccc(NS(=O)(=O)c3ccc4c(c3)OCCO4)cc2s1	-3%	-10%	0%	?	34	23µM*
O=C(CC1CCCC1)N1CC(c2nnc(-c3ccncc3)o2)C2(CCOCC2)C1 (stereo not given)	.	.	8%	.	.	.
O=C(CSc1nc2ccccc2c(=O)[nH]1)Nc1ccccc1	.	.	-1%	.	.	.
COc1ccc(-c2sc3cc4c(cc3c2C#CC2(O)CCCCC2)OCO4)cc1	-20%	-25%	?	18µM*	-9	21µM*
O=C1Nc2ccccc2CCC1n1nc(-c2ccccc2F)ccc1=O (stereo not given)	.	.	1%	.	.	.
Cc1ccc(CN2CCCC(c3nc(-c4cccnc4)no3)CCNC(=O)CC2)o1 (stereo not given)	.	.	-2%	.	.	.
CCc1nc(N)c(C#N)c(-c2ccc(F)cc2)c1C	5%	6%	458%	-2%	9	0%
COc1ccc2c(c1)c(C(C(=O)O)N1CCN(Cc3ccccc3)CC1)cn2CC(=O)O (stereo not given)	.	.	1%	.	.	.
O=C(CN1c2ccccc2Sc2ccccc21)NNC(=S)Nc1ccc(Cl)cc1	?	?	14µM*	0%	-8	-15%
Cc1cccc(CN2C(=O)N/C(=C/c3cc(C)n(-c4cc(C)ccn4)c3C)C2=O)c1	-11%	-11%	.	?	-58*	23µM*
SMILES	HT1080-NT tox	HT1080 IDH1KD tx	12-LOX inh	DT40 TDP1 CPT	IL-1B inflam inh	TDP1 cell noCPT
CSCCC(NC(=O)c1ccc(Cl)cc1Cl)C(=O)N1CCCCCCC1 (stereo not given)	-8%	-5%	?	?	-7	23µM*
CCOC(=O)C1=C(N)Oc2cc(O)ccc2C1c1cccnc1 (stereo not given)	-1%	0%	-7%	23µM*	17	?
CCc1ccccc1N1CNc2c(sc3nc(C)cc(COC)c23)C1=O	.	.	-18%	.	.	.
Cc1oc(-c2cccs2)nc1CC(=O)Nc1cccc(C(=O)N(C)C)c1	.	.	16%	.	.	.
CCN(CC)C(=O)[C@H]1C[C@H](CC(=O)NC(C)(C)C)C(=O)N2CCc3c([nH]c4cc(-c5ccco5)ccc34)[C@]12C	-5%	0%	?	23µM*	-8	18µM*
Oc1ccc(C2=NN(c3ccccc3)C(c3ccc(F)cc3)C2)cc1 (stereo not given)	18µM*	26µM*	?	?	-98*	?
O=C(c1ccccc1OCC1CCCN(Cc2ccc(F)cc2)C1)N1CCCCC1 (stereo not given)	.	.	10%	.	.	.
CC(C)(C)OC(=O)N1CCC(c2c(C(=O)NC3CCN(Cc4ccccc4)CC3)cnn2-c2ccc(F)cc2F)CC1	.	.	?	12µM*	.	8.2µM*
CCN(Cc1ccccc1)Cc1nc2sc(C(=O)OC)c(C)c2c(=O)[nH]1	.	.	-25%	.	.	.
Cn1cncc1C(=O)N1CCCn2ccnc2C1c1ccccc1 (stereo not given)	.	.	59%	.	.	.
CCNC(=O)/C(C#N)=C/c1c(N2CCN(C)CC2)nc2c(C)cccn2c1=O	4%	-1%	?	10%	-19	-12%
Cc1nc(-c2ccccc2)n(CC(=O)Nc2cccc(C#N)c2)c(=O)c1CCO	.	.	-6%	.	.	.
Cc1ccc(S(=O)(=O)Nc2ccc3c(c2)OCCO3)cc1C	-4%	-3%	-7%	?	-3	18µM*
COc1cccc(/C=N/Nc2ccc(S(=O)(=O)O)cc2)c1O	11%	0%	-26%	2%	9	5%
CCOC(=O)c1[nH]c2ccc(F)cc2c1NC(=O)c1cc(OC)c(OC)c(OC)c1	-5%	-4%	-16%	?	-4	23µM*

High-throughput results from PubChem.
